# Paper PMC7862700, “An all-to-all approach to the identification of sequence-specific readers for epigenetic DNA modifications on cytosine”
# What was measured:
# Assay in all cases: DAPPL (digital affinity profiling via proximity ligation, sequencing); 10 mM Tris-HCl pH 7.5, 50 mM NaCl, 1 mM DTT, 4% glycerol, room temperature, 30 min; GST-TFs on glutathione beads, 16-mer random dsDNA library, 0.1% formaldehyde crosslink after washing; high values mean tight binding
# FLI1 = molecular target: T1, FLI1 (Homo sapiens, UniProt Q01543 1-452); details: protein: recombinant; tags: N-terminal GST; dsDNA, one strand shown
# T1 sequence: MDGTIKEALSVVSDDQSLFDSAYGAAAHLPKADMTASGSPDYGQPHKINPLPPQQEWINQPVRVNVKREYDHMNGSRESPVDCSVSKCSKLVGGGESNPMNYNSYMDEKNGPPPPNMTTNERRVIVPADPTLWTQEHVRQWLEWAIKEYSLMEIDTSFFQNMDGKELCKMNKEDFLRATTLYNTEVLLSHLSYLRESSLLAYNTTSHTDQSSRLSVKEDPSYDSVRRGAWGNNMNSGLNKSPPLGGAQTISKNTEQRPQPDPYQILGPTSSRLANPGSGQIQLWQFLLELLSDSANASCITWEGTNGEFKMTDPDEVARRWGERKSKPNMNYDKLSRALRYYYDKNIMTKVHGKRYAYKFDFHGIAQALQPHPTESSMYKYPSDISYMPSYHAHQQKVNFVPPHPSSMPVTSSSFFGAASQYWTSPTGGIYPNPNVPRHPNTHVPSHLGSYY
# Procedure, shortened: (§1)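 Beads coated with glutathione captured GST-fused human transcription factors that had been expressed in yeast, and the factors were then given DNA barcodes and pooled with a tag-only sample. The pools were incubated with 200 nmole of a random double-stranded 16-mer DNA library in Tris/NaCl/DTT/glycerol buffer for 30 min at room temperature, washed, crosslinked with 0.1% formaldehyde and proximity-ligated with BsaI/T4 ligase at 37 °C for 1 h. PCR amplification and Illumina NextSeq500 sequencing came last. Binding signal is each hexamer's read frequency for a factor divided by its frequency for the tag-only sample.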
# ELK1 = molecular target: T2, ELK1 (Homo sapiens, UniProt P19419 1-428); details: protein: recombinant; tags: N-terminal GST; dsDNA, one strand shown
# T2 sequence: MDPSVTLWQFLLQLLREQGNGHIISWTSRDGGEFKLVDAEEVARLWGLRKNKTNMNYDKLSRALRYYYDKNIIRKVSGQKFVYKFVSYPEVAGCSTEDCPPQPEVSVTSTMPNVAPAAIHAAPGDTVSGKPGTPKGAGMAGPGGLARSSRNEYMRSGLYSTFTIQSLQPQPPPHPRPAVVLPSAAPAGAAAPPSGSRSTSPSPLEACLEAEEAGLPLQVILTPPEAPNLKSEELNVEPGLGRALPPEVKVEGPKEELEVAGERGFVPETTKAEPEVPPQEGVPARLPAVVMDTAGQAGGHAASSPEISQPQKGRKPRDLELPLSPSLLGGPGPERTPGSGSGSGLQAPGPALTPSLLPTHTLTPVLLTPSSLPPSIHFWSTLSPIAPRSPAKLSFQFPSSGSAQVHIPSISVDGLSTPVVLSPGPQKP
# Procedure, shortened: as §1
# GABPA = molecular target: T3, GABPA (Homo sapiens, UniProt Q06546 1-454); details: protein: recombinant; tags: N-terminal GST; dsDNA, one strand shown
# T3 sequence: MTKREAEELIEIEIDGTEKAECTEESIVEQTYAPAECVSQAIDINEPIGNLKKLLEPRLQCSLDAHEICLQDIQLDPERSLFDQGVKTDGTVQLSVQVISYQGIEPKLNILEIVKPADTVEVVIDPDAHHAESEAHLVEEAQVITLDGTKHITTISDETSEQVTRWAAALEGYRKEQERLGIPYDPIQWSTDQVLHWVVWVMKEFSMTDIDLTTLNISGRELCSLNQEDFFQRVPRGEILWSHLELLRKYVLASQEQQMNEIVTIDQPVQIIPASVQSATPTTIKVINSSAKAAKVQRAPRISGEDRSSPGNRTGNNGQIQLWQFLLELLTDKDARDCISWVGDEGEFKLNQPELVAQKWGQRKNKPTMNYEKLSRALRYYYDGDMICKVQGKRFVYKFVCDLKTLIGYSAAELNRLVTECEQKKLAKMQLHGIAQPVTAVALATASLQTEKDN
# Procedure, shortened: as §1
# ERG = molecular target: T4, ERG (Homo sapiens, UniProt P11308 1-479); details: protein: recombinant; tags: N-terminal GST; dsDNA, one strand shown
# T4 sequence: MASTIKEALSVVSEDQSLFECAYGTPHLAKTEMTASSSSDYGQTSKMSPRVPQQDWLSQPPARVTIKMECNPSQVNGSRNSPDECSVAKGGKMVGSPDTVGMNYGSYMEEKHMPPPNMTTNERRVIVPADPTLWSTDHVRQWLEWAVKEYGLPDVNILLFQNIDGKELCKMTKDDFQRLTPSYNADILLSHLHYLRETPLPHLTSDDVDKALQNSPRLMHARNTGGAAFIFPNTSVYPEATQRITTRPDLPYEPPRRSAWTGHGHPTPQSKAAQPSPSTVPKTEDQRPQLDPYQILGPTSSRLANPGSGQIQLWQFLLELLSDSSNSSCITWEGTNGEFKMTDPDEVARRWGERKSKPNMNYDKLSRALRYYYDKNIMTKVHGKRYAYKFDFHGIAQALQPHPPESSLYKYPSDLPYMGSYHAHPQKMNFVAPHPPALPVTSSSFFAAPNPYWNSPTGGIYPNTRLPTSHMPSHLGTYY
# Procedure, shortened: as §1
# ELF1 = ELF1 (Homo sapiens, UniProt P32519 1-619); details: protein: recombinant; tags: N-terminal GST; dsDNA, one strand shown
# Procedure, shortened: as §1
# SPI1 = SPI1 (Homo sapiens, UniProt P17947 1-270); details: protein: recombinant; tags: N-terminal GST; dsDNA, one strand shown
# Procedure, shortened: as §1
# SPIB = SPIB (Homo sapiens, UniProt Q01892 1-262); details: protein: recombinant; tags: N-terminal GST; dsDNA, one strand shown
# Procedure, shortened: as §1
# ELK3 = molecular target: T5, ELK3 (Homo sapiens, UniProt P41970 1-407); details: protein: recombinant; tags: N-terminal GST; dsDNA, one strand shown
# T5 sequence: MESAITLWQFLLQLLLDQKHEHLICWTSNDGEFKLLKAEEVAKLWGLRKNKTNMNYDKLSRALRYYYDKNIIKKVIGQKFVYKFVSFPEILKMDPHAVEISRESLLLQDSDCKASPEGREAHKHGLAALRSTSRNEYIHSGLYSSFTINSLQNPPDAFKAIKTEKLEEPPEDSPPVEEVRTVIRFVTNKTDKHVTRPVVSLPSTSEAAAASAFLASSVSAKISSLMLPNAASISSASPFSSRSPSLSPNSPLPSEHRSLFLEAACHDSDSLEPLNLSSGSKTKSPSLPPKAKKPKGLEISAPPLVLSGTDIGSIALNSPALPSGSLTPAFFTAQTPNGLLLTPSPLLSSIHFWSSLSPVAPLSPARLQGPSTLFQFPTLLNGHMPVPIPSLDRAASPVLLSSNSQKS
# Procedure, shortened: as §1
# FEV = molecular target: T6, FEV (Homo sapiens, UniProt Q99581 1-238); details: protein: recombinant; tags: N-terminal GST; dsDNA, one strand shown
# T6 sequence: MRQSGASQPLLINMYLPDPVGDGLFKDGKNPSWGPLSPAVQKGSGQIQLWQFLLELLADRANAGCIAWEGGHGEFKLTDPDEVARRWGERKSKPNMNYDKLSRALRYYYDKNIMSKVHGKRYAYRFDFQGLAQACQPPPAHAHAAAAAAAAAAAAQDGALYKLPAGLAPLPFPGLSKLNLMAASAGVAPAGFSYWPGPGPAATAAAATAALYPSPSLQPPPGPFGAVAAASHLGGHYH
# Procedure, shortened: as §1
# ETV5 = ETV5 (Homo sapiens, UniProt P41161 1-510); details: protein: recombinant; tags: N-terminal GST; dsDNA, one strand shown
# Procedure, shortened: as §1
# HSF1 = HSF1 (Homo sapiens, UniProt Q00613 1-529); details: protein: recombinant; tags: N-terminal GST; chain copies: 3; dsDNA, one strand shown
# Procedure, shortened: as §1
# ELF4 = ELF4 (Homo sapiens, UniProt Q99607 1-663); details: protein: recombinant; tags: N-terminal GST; dsDNA, one strand shown
# Procedure, shortened: as §1
# ELK4 = molecular target: T7, ELK4 (Homo sapiens, UniProt P28324-2 1-405); details: protein: recombinant; tags: N-terminal GST; dsDNA, one strand shown
# T7 sequence: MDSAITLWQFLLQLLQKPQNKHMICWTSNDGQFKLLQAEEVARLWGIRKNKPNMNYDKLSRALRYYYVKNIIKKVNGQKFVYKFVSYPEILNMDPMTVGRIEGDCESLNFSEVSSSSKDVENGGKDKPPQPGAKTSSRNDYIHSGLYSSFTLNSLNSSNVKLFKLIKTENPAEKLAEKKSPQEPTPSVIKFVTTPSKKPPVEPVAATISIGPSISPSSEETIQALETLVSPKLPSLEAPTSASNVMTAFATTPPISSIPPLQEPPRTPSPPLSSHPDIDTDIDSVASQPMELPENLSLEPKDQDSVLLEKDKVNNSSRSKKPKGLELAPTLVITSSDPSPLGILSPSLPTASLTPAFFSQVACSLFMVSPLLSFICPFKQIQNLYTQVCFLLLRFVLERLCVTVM
# Procedure, shortened: as §1
# ETV2 = molecular target: T8, ETV2 (Homo sapiens, UniProt O00321 1-342); details: protein: recombinant; tags: N-terminal GST; dsDNA, one strand shown
# T8 sequence: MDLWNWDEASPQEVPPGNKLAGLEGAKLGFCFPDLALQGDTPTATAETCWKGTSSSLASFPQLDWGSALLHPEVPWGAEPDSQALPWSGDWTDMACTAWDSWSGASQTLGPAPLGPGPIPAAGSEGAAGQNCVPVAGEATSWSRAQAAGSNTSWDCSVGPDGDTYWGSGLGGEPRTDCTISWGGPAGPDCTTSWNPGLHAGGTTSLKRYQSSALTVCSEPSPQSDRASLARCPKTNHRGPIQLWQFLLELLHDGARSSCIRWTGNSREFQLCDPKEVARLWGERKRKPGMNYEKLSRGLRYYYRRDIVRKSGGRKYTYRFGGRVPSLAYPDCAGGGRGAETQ
# Procedure, shortened: as §1
# ELF3 = molecular target: T9, ELF3 (Homo sapiens, UniProt P78545 1-371); details: protein: recombinant; tags: N-terminal GST; dsDNA, one strand shown
# T9 sequence: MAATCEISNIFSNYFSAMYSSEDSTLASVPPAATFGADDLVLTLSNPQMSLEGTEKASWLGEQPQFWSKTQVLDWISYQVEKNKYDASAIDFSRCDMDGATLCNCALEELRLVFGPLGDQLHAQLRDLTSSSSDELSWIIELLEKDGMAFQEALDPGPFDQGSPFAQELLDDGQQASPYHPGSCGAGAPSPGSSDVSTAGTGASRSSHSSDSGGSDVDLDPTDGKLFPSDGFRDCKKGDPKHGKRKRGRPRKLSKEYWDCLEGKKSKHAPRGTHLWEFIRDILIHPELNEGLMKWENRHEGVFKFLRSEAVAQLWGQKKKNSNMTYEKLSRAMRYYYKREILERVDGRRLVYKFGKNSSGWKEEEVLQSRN
# Procedure, shortened: as §1
# CRX = CRX (Homo sapiens, UniProt O43186 1-299); details: protein: recombinant; tags: N-terminal GST; dsDNA, one strand shown
# Procedure, shortened: as §1
# ETV1 = ETV1 (Homo sapiens, UniProt P50549 1-477); details: protein: recombinant; tags: N-terminal GST; dsDNA, one strand shown
# Procedure, shortened: as §1
# ELF4, sequence (Q99607 whole entry): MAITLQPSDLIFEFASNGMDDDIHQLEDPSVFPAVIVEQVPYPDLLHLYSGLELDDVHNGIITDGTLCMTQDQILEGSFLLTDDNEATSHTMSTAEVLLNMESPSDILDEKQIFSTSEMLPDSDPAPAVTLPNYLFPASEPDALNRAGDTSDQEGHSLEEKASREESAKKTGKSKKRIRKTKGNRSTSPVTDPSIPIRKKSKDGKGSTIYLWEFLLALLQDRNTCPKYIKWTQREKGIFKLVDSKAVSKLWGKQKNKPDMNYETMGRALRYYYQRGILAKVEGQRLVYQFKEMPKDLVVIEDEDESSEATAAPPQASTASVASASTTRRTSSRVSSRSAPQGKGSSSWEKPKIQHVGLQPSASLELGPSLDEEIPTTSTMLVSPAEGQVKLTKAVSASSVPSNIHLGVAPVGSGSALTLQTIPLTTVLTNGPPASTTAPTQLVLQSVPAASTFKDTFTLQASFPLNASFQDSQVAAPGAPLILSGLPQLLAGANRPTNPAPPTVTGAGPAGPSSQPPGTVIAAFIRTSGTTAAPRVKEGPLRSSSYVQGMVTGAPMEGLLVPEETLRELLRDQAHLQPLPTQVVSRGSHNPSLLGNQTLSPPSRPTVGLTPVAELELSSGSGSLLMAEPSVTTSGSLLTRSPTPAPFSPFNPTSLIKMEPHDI
# SPIB, sequence (Q01892 whole entry): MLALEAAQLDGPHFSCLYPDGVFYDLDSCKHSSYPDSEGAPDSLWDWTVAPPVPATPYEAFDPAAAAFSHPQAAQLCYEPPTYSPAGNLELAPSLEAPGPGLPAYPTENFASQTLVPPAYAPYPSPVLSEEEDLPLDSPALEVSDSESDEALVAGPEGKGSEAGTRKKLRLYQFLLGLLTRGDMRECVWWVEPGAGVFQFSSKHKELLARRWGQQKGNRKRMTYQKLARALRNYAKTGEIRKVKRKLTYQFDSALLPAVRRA
# HSF1, sequence (Q00613 whole entry): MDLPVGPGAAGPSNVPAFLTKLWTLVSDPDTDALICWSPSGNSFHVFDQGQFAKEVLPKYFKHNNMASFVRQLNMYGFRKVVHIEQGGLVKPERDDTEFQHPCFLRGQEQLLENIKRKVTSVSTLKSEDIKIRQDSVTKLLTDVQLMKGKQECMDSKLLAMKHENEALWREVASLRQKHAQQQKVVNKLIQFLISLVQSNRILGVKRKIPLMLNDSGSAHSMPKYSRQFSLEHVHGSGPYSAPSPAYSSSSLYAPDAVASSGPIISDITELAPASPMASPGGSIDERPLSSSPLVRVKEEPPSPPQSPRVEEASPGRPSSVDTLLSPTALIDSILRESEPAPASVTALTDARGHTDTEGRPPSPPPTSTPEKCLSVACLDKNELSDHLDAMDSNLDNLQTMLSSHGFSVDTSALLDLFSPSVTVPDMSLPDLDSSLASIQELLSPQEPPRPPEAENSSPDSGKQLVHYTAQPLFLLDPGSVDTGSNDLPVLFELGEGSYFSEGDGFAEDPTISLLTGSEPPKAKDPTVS
# ETV1, sequence (P50549 whole entry): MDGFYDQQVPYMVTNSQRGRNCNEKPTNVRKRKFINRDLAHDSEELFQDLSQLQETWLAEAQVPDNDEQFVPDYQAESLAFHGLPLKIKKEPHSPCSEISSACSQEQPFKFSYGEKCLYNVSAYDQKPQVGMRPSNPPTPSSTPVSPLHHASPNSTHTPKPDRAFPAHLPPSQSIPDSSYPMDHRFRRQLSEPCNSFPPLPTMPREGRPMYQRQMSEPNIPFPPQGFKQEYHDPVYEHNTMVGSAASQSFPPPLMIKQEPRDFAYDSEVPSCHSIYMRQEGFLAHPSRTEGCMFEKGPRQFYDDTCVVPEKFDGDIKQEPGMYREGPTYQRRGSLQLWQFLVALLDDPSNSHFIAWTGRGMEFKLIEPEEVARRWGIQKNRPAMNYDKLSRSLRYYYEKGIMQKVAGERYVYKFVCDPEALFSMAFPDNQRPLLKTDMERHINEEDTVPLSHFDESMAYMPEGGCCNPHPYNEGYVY
# CRX, sequence (O43186 whole entry): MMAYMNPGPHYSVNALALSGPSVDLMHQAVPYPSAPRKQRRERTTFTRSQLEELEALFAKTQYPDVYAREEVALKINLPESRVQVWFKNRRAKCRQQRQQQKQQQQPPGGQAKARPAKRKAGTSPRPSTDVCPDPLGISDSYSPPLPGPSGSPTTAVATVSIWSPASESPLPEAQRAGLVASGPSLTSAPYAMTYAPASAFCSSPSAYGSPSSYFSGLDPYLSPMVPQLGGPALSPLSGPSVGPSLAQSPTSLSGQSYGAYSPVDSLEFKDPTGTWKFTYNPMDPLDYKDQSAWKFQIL
# ELF1, sequence (P32519 whole entry): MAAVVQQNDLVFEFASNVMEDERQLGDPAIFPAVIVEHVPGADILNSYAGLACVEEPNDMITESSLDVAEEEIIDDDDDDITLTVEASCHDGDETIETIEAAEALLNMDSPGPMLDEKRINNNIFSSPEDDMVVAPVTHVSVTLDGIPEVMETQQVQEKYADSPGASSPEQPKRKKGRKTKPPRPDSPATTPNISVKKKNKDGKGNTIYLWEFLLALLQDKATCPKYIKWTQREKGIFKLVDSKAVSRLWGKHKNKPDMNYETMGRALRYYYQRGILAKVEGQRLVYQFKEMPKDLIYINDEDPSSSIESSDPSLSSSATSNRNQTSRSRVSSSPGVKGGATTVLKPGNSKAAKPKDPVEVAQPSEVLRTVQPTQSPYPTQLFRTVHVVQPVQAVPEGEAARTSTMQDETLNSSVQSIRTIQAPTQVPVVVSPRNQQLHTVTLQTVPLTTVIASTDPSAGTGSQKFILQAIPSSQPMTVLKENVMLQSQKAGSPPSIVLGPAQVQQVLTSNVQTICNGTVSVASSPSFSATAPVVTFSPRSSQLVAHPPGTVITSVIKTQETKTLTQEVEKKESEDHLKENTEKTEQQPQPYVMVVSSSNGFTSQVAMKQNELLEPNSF
# ETV5, sequence (P41161 whole entry): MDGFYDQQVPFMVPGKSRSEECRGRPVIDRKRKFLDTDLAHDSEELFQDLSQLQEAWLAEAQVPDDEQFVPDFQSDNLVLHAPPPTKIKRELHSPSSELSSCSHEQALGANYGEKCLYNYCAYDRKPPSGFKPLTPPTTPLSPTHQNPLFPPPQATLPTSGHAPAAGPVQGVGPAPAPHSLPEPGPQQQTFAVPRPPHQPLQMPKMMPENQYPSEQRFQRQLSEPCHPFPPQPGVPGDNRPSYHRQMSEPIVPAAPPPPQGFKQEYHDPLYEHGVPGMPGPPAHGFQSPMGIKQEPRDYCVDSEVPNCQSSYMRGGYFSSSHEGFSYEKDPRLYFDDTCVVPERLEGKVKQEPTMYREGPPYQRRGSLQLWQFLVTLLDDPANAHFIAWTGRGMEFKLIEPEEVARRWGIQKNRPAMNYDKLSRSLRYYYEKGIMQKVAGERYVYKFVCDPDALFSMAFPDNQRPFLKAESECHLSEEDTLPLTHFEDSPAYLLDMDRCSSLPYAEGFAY
sequence,measurement,setting,value
AAGACT,binding signal,FLI1,"1.09 fold enrichment (6-mer frequency, TF over GST control)"
same,binding signal,ELK1,"1.12 fold enrichment (6-mer frequency, TF over GST control)"
same,binding signal,GABPA,"1.06 fold enrichment (6-mer frequency, TF over GST control)"
same,binding signal,ERG,"1.1 fold enrichment (6-mer frequency, TF over GST control)"
same,binding signal,ELF1,"1.08 fold enrichment (6-mer frequency, TF over GST control)"
same,binding signal,SPI1,"1.12 fold enrichment (6-mer frequency, TF over GST control)"
same,binding signal,SPIB,"1.08 fold enrichment (6-mer frequency, TF over GST control)"
same,binding signal,ELK3,"1.14 fold enrichment (6-mer frequency, TF over GST control)"
same,binding signal,FEV,"1.08 fold enrichment (6-mer frequency, TF over GST control)"
same,binding signal,ETV5,"1.09 fold enrichment (6-mer frequency, TF over GST control)"
same,binding signal,HSF1,"1.23 fold enrichment (6-mer frequency, TF over GST control)"
same,binding signal,ELF4,"1.14 fold enrichment (6-mer frequency, TF over GST control)"
same,binding signal,ELK4,"1.06 fold enrichment (6-mer frequency, TF over GST control)"
same,binding signal,ETV2,"1.07 fold enrichment (6-mer frequency, TF over GST control)"
same,binding signal,ELF3,"1.1 fold enrichment (6-mer frequency, TF over GST control)"
same,binding signal,CRX,"1.36 fold enrichment (6-mer frequency, TF over GST control)"
same,binding signal,ETV1,"1.02 fold enrichment (6-mer frequency, TF over GST control)"
